High-throughput results deposited in PubChem by National Center for Advancing Translational Sciences (NCATS).
D2 PAM-1: Beta-Arrestin HTS for Positive Allosteric Modulators of the Human D2 Dopamine Receptor: Potentiators | D(2) dopamine receptor (Homo sapiens), P14416 | DiscoveRx D2 beta-arrestin cells, luminescence, 90 min; 100% = 57 uM dopamine signal | potentiation, % (no concentration beside the values) | 360,000 compounds, 0.23% hits | AID 624464, 2012; in the data active = potentiation above about 50%; inconclusive = mostly about 30% to 49%
Target sequence (P14416 whole entry, looked up): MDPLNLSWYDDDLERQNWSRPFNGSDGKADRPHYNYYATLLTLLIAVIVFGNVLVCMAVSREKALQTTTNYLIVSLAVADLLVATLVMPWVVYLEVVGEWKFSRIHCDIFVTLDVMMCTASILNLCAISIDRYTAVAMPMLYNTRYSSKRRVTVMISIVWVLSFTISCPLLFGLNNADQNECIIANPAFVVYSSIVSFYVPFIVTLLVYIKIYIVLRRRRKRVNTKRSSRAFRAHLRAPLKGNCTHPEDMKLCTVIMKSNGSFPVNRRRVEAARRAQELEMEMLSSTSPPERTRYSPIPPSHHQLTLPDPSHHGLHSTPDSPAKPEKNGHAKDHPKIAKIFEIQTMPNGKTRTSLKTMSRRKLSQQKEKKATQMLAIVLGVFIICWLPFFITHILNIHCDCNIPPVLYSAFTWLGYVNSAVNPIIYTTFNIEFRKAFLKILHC
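PathHunter D2 cells, attached overnight at 37 deg C, received compound in DMSO plus dopamine at EC20 (50 nM final) for 90 min at 37 deg C. Beta-arrestin recruitment was read as luminescence after 1 h with detection reagent at ambient temperature.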
D2 ag-1: HTS Assay for Allosteric Agonists of the Human D2 Dopamine Receptor: Primary Screen for Agonists; D(2) dopamine receptor (Homo sapiens), P14416; AID 485358, 2010; 340,000 compounds, 0.53% hits; activation, % at 2 µM; HEK293 T-REx D2 cells, calcium flux agonist mode;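 active = activation over 3 SD above normal in the single-dose calcium agonist read, cut at about 30% in these data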; note: 0% is about no effect
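In this primary screen, compounds producing a positive calcium signal within 180 s of addition to tetracycline-induced, force-coupled HEK293 Trex D2 cells are flagged; cells are dye-loaded with a no-wash calcium kit beforehand.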
D2 ag-2: Beta-Arrestin HTS for Positive Allosteric Modulators of the Human D2 Dopamine Receptor: Agonists; D(2) dopamine receptor (Homo sapiens), P14416; DiscoveRx PathHunter D2 beta-arrestin, luminescence, 90 min; 100% = 57 uM dopamine signal; 360,000 compounds, 0.084% hits; activation, % (no concentration beside the values); in the data active = activation above about 40%; inconclusive = between about 15% and that limit
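Agonist mode: compounds alone added to overnight-plated D2 PathHunter cells for 90 min at 37 C, with 57 uM final dopamine (EC100) defining full response. Beta-arrestin recruitment detected by chemiluminescent reagent, read after 1 h at ambient temperature.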
D2 PAM-2: HTS Assay for Positive Allosteric Modulators of the Human D2 Dopamine Receptor: Primary Screen for Potentiators; D(2) dopamine receptor (Homo sapiens), P14416; HEK293 T-REx D2, calcium flux, EC20 dopamine potentiation; potentiation, % at 10 µM; 340,000 compounds, 0.34% hits; AID 485347, 2010;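 active = potentiation over 3 SD above the plate norm, cut at about 30% in these data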; note: 0% is about no effect
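Tetracycline-induced Hek293 Trex D2 cells, force-coupled to calcium, loaded with no-wash calcium dye. Compound added with 180 s kinetic read for agonism, then EC20 dopamine and a further 180 s read for potentiation.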
D2 antagonist: HTS Assay for Allosteric Antagonists of the Human D2 Dopamine Receptor: Primary Screen for Antagonists; AID 485344, 2010; inhibition, % at 10 µM; 340,000 compounds, 2% hits; D(2) dopamine receptor (Homo sapiens), P14416; HEK293 TREx D2 cells, calcium flux, dopamine EC80; in the data active = inhibition above about 30%; inactive = below that, where a call was filed; note: 0% is about no effect
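Tetracycline-induced HEK293 T-REx cells expressing D2 force-coupled to calcium signalling were dye-loaded, exposed to compound for 180 s, then challenged with an EC80 of dopamine; calcium flux was followed kinetically for a further 180 s.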
D3 arrestin ag: qHTS of D3 Dopamine Receptor Agonist: D3 Dopamine Receptor B-arrestin Agonist Confirmatory Assay; Potency, µM (top dose mostly 76.9 µM), for inactives: at the highest dose activation, usual class: activators; AID 720506, 2013; shares compounds with D2 ag-1; DiscoveRx D3 beta-arrestin cells, luminescence, 90 min; 2,300 compounds, 4% hits;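 note: potency is the fitted concentration of half-maximal effect; 100% = dopamine control response; nearly all actives have a fitted effect of over 70% in size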
D2 ag-3: qHTS of D3 Dopamine Receptor Agonist: D2 Dopamine Receptor B-arrestin Agonist Counterscreen; Potency, µM (series often up to 76.9 µM), for the others: at the highest dose activation, most hits filed as activators; DiscoveRx PathHunter D2 beta-arrestin, luminescence, 90 min; response scale: percent relative to full dopamine signal; 2,300 compounds, 5.9% hits; AID 720507, 2013; shares compounds with D2 ag-1; note: potency is the fitted concentration of half-maximal effect; % of control where 0% means no effect; nearly all actives have a fitted effect of over 70% in size
* marks the source's active call; other numbers are inactive results; ? = inconclusive; . = not tested or not shown; ! = not confirmed by another sample. Shown are actives, neighbours in structure and some others; about 2.4% of the full set was active somewhere. Unless noted, calls come from the whole dose curve; as a rule, active = well fitted activation curve with a large enough effect; inconclusive = small, poorly fitted or top-dose-only effect; inactive = flat fitted curve, though single readings scatter.

SMILES	D2 PAM-1	D2 ag-1	D2 ag-2	D2 PAM-2	D2 antagonist	D3 arrestin ag	D2 ag-3
COc1ccc(OC)c(CN2CCN(C(=O)c3ccco3)CC2)c1	1.7	83.4*	?	-18.9	83.0*	-1.4%	19.0%
COc1cccc(CNC(=O)CCC2CCCN(C(=O)c3cc(C4CC4)[nH]n3)C2)c1 (configuration not stated)	2.1	0.3	0.5	13.8	63.0*	-2.0%	0.3%
COC(=O)c1ccc(NC(=O)CN2CCN(c3ccccn3)CC2)cc1	13.2	64.2*	46.3*	-22.1	68.5*	-3.3%	?
C[C@@H](CN1CCC(Cc2ccccc2)CC1)[C@@H](O)c1ccc(O)cc1	6.3	.	-3.7	.	.	7.0%	26.8%
Cc1cc(OCC(O)CN2CCN(c3ccccn3)CC2)cc(C)c1Cl (configuration not stated)	5.1	46.1*	?	-16.7	43.2*	6.31µM*	?
Cn1ccnc1C(=O)c1ccccc1Cl	-6.5	18.9	-5.8	-5.4	-4.5	.	.
c1ccc(-c2ncc(CSc3nncn3-c3ccccc3)s2)cc1	-20.1	.	-3.8	.	.	.	.
C=CC[n+]1c(-c2ccc(C)cc2)csc1Nc1c(C)n(C)n(-c2ccccc2)c1=O	-13.8	.	-0.8	.	.	-10.8%	11.3%
CC/C(=N\Nc1ccccc1[N+](=O)[O-])c1ccc(O)cc1	-7.1	0.4	-2.3	27.1	9.5	.	.
Fc1ccccc1N1CCN(CC2CC3C=CC2C3)CC1 (configuration not stated)	-6.9	78.6*	?	-15.2	73.9*	?	?
CCOCCCNC(=O)c1ccc(CS(=O)(=O)Cc2ccccc2F)o1	-3.6	.	-1.4	.	.	.	.
Nc1cc(=O)[nH]c(SCC(=O)Nc2ccc(Cl)c(Cl)c2)n1	-9.3	0.5	-1.4	-6.4	-8.2	.	.
CC1(C)Oc2ccc(C(=O)Nc3ccccc3F)cc2N(CC(=O)N2CCOCC2)C1=O	-7.7	-0.1	-5.5	8.4	-11.1	.	.
Cc1ccc2nsnc2c1NC(=O)c1ccc2c(c1)OCCO2	-24.6	-0.3	-2.5	-8.1	-6.1	.	.
COc1ccc(C)cc1NC(=O)NC(C)c1ccncc1 (configuration not stated)	-15.8	0.5	-3.9	5.4	-5.7	.	.
O=C(c1cccs1)N1CCC(C(=O)N2CCN(Cc3ccc4c(c3)OCO4)CC2)CC1	7.0	67.5*	?	-21.7	52.1*	16.9%	?
COCCN(C(=O)C1CCN(C(=O)c2ccccc2C)CC1)c1c(N)n(CC(C)C)c(=O)[nH]c1=O	-3.9	0.3	0.2	4.7	-5.9	-0.8%	-2.2%
N#C/C(=C\c1ccc(-c2ccccc2C(=O)O)o1)c1nc2ccccc2[nH]1	2.5	8.0	-8.9	5.3	-16.8	3.0%	-3.3%
COc1cccc(CN2CCN(C(=O)c3ccco3)CC2)c1	?	84.2*	69.7*	-16.7	81.9*	78.4%	8.91µM*
CCCn1c(SCC(=O)c2ccc3c(c2)NC(=O)CO3)nc2ccccc21	-1.5	5.2	-0.1	-6.9	1.9	-2.2%	4.5%
OC1CCN(Cc2ccc(OCc3ccccc3)cc2)CC1	-17.7	-0.9	5.0	-8.3	4.9	.	.
Cc1[nH]nc2nc(SCC(=O)NCCC3=CCCCC3)n(-c3ccc(Br)cc3)c(=N)c12	-1.2	40.7*	6.6	-23.8	-15.6	9.0%	0.0%
C=CC[n+]1c(-c2ccc(Cl)cc2Cl)csc1Nc1c(C)n(C)n(-c2ccccc2)c1=O	-28.2	56.6*	-7.5	-16.0	48.9*	-47.9%	-10.4%
Oc1ccc(N2CCN(Cc3c(-c4ccccc4)nc4ccccn34)CC2)cc1	15.3	-0.1	5.1	0.0	-3.3	.	.
OC(CN1CCCCC1)Cn1c2ccccc2c2cc(Br)ccc21 (configuration not stated)	-10.2	39.2*	6.9	-27.6	79.6*	15.3%	-0.5%
SMILES	D2 PAM-1	D2 ag-1	D2 ag-2	D2 PAM-2	D2 antagonist	D3 arrestin ag	D2 ag-3
CC(C)c1c(C(=O)N/N=C/c2ccc3c(c2)OCO3)nnn1-c1nonc1N	-3.3	-0.2	1.8	10.3	9.8	.	.
COc1ccc(N2CCN(Cc3cc4c(cc3O)CCC4)CC2)cc1	-13.6	-0.2	0.5	-0.1	29.8	.	.
COc1ccc(CNCCNC(=O)c2cccs2)cc1OC	-11.6	60.2*	-1.2	-18.5	39.5*	-3.3%	-3.9%
CN1CCN(Cc2c(C#N)c3ccccc3n2C)CC1	-3.5	0.4	-1.9	-18.7	6.4	.	.
Cc1cc(=O)n(CCCO)c(O)c1C#N	?	0.7	6.9	-5.4	2.8	.	.
COC1CCN(Cc2c(C(=O)N3CCN(C4CCCCC4)CC3)nc3ccccn23)CC1	-6.6	59.3*	-0.5	-21.1	-7.7	-0.3%	-6.8%
CC(=O)c1ccc(N2CCN(C(=O)C3CCCN(S(=O)(=O)c4ccc(Br)s4)C3)CC2)cc1 (configuration not stated)	.	-0.7	.	0.0	.	.	.
COc1cccc(OCC(O)CN2CCN(c3ccc(F)cc3)CC2)c1 (configuration not stated)	-12.7	33.9*	1.4	-20.1	80.4*	9.6%	3.0%
Cc1cccc(OC(=O)c2cc(-c3ccc(C)c(C)c3)on2)c1	.	1.5	.	-21.4	.	.	.
COc1cccc(CN2CCN(Cc3cc(OC)c(OC)c(OC)c3)CC2)c1OC	-11.2	-0.4	5.3	-8.7	4.0	-0.2%	-1.4%
N#CCN=C(c1ccccc1)c1ccccc1	-8.1	-0.1	-7.6	-7.8	20.0	-9.6%	-2.9%
Cc1cc(C(=O)O[C@H]2[C@H](Cc3ccccc3)NS(=O)(=O)[C@H]3C[C@@H]4C=C[C@]23O4)ccc1[N+](=O)[O-]	-8.2	-0.4	-4.1	-5.7	1.3	-8.1%	-2.5%
O=C(c1ccc(Cl)cc1)N1CCN(c2cccc3[nH]ccc23)CC1	-5.8	5.9	-4.2	1.8	8.6	.	.
O=c1[nH]cnc2sc3c(c12)CN(Cc1ccccc1)CC3	18.2	77.9*	?	-22.3	73.8*	-5.3%	-1.3%
